From PubChem BioAssay (NCI)
Compounds without any hit were thinned out: in the full panel of roughly 83,000, 20% have a hit.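 For each line, cells grew in 96-well plates with the test compound present at a single concentration for 48 hours.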 A number with no mark means an inactive call. Activity calls are given as the source filed them. The calls were made as follows: active = growth percent below 10; inactive = the rest.

Legend:
Experiment in all cases: NCI-60 one-dose screen, 48 h (100 = growth as untreated, 0 = no growth, -100 = all killed)
Settings in all cases: 10 µM unless noted
[1] = test system: NCI-H23 lung
[2] = test system: NCI-H226 lung
[3] = test system: NCI-H322M lung
[4] = test system: HOP-62 NSCLC
[5] = test system: NCI-H460 lung
[6] = test system: HOP-92 NSCLC
[7] = test system: NCI-H522 lung
[8] = test system: A549/ATCC NSCLC
[9] = test system: 786-0 renal
[10] = test system: COLO 205 colon
[11] = test system: DU-145 prostate
[12] = test system: K-562 leukemia
[13] = test system: MALME-3M melanoma
[14] = test system: MDA-MB-231 breast
[15] = test system: RXF 393 renal
[16] = test system: SF-268 CNS
[17] = test system: SF-295 CNS
[18] = test system: SF-539 CNS
[19] = test system: UACC-257 melanoma
[20] = test system: M14 melanoma

Row | SMILES | growth [1] | growth [2] | growth [3] | growth [4] | growth [5] | growth [6] | growth [7] | growth [8] | growth [9] | growth [10] | growth [11] | growth [12] | growth [13] | growth [14] | growth [15] | growth [16] | growth [17] | growth [18] | growth [19] | growth [20]
1 | O=C(CCl)Oc1ccc(-c2ccccc2)c(Br)c1 | 100% | 96.4% | 105% | 107% | 104% | 92% | 107% | 106% | 105% | 108% | 104% | 103% | 107% | 109% | 106% | 104% | 107% | 99.4% | 106% | 103%
2 | Cn1cc(-c2nonc2-c2cn(C)c3ccc(F)cc23)c2ccccc21 | 23.2% | 5.33% (active) | 40.2% | 33.1% | 7.52% (active) | 54.6% | -8.4% (active) | 24.5% | 34.3% | 5.23% (active) | 13.6% | 9.9% (active) | 54.1% | 25.6% | -13.4% (active) | 43.3% | 26% | -25.4% (active) | 60.6% | 18.6%
3 | Cc1ccc(C2Oc3ccccc3C3CC(c4cccs4)=NN32)cc1 (stereo not given) | 93.4% | 84.7% | 91.5% | 105% | 101% | 81.7% | 88.7% | 103% | 99.8% | 104% | 97% | 101% | 95.1% | 91.3% | 101% | 91.4% | 99% | 90.1% | 98.6% | 99.3%
4 | c1csc(C2=NN3C(C2)c2ccccc2OC3c2ccncc2)c1 (stereo not given) | 89.8% | 85.8% | 93.1% | 106% | 100% | 87.4% | 87% | 96.2% | 98.7% | 112% | 97% | 99.2% | 86.9% | 89.1% | 105% | 89.5% | 96.1% | 96.7% | 96.5% | 105%
5 | COc1cccc(-c2nn(C(C)(C)C)cc2-c2ccnc(NCCCNS(=O)(=O)c3ccc(C)cc3)c2)c1 | 105% | 101% | 106% | 100% | 103% | 114% | 99% | 103% | 103% | 121% | 107% | 101% | 101% | 112% | 109% | 105% | 103% | 115% | 111% | 105%
6 | CCOC(=O)c1c(CN2CCN(C)CC2)nc2ccc(Cl)cc2c1-c1ccccc1 | 74.7% | 103% | 108% | 70.8% | 59.5% | 30.8% | 65.8% | 67.2% | 57.5% | 97% | 85.7% | 11.7% | 38.6% | 70.7% | 42.9% | 77.9% | 28.8% | 61.9% | -38% (active) | -24.5% (active)
7 | CN(CCCCCl)P(=O)(OCc1ccc([N+](=O)[O-])o1)C(F)(F)c1ccc(CC(=O)NC[C@@H](O)/C=C\[C@@H](O)[C@H](CO)Cc2ccccc2)cc1 (stereo not given in full) | 92.8% | 95.6% | 96.6% | 96.6% | 102% | 135% | -2.39% (active) | 85.3% | 107% | 103% | 105% | 50.2% | 92.1% | 89.3% | 100% | 98.5% | 98.3% | 102% | 92.2% | 95.3%
